Results: PubChem BioAssay (NCI)
“And” between values parts separate entries of the source, which are not always exact repeats. Equal entries are not always repeated. This is part of a sample that, as a whole, favours compounds with a hit. Of some 83,000 tested, about 20% had one in any assay.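 Activity criterion: percent growth below 10, measured after cells in 96-well plates were exposed to a single compound concentration for 48 hours.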 The source made the active and inactive calls.

Legend:
Experiment in all cases: NCI-60 one-dose screen, 48 h (100 = growth as untreated, 0 = no growth, -100 = all killed)
Settings in all cases: 10 µM unless noted
NCI-H23 lung = tested on: NCI-H23 lung
NCI-H226 lung = tested on: NCI-H226 lung
NCI-H322M lung = tested on: NCI-H322M lung
HOP-62 NSCLC = tested on: HOP-62 NSCLC
NCI-H460 lung = tested on: NCI-H460 lung
HOP-92 NSCLC = tested on: HOP-92 NSCLC
NCI-H522 lung = tested on: NCI-H522 lung
A549/ATCC NSCLC = tested on: A549/ATCC NSCLC
786-0 renal = tested on: 786-0 renal
COLO 205 colon = tested on: COLO 205 colon
DU-145 prostate = tested on: DU-145 prostate
K-562 leukemia = tested on: K-562 leukemia
MALME-3M melanoma = tested on: MALME-3M melanoma
MDA-MB-231 breast = tested on: MDA-MB-231 breast
RXF 393 renal = tested on: RXF 393 renal
SF-268 CNS = tested on: SF-268 CNS
SF-295 CNS = tested on: SF-295 CNS
SF-539 CNS = tested on: SF-539 CNS
UACC-257 melanoma = tested on: UACC-257 melanoma
M14 melanoma = tested on: M14 melanoma

Measured: growth

Cc1ccc(C(=O)N(CCCN)[C@@H](c2nc3cc(Cl)ccc3c(=O)n2Cc2ccccc2)C(C)C)cc1
active: NCI-H23 lung 8.15% | NCI-H322M lung -9.48% | HOP-62 NSCLC -28% | NCI-H460 lung -72.4% | HOP-92 NSCLC -16.3% | NCI-H522 lung -45.9% | A549/ATCC NSCLC -40% | 786-0 renal -13.7% | COLO 205 colon -72.3% | DU-145 prostate 1.24% | K-562 leukemia -30.6% | MALME-3M melanoma -79% | MDA-MB-231 breast -75.7% | RXF 393 renal 6.94% | SF-268 CNS -21.8% | SF-295 CNS -60.4% | SF-539 CNS -75.2% | UACC-257 melanoma -56.6% | M14 melanoma -65.2%
inactive: NCI-H226 lung 22.6%

COc1cc(N=Nc2ccc(O)c3ncccc23)c2ncccc2c1
active: A549/ATCC NSCLC 8.08%
inactive: NCI-H23 lung 50.2% | NCI-H226 lung 64.6% | NCI-H322M lung 55.9% | HOP-62 NSCLC 42.7% | NCI-H460 lung 17.4% | HOP-92 NSCLC 32.4% | NCI-H522 lung 15.9% | 786-0 renal 24.3% | COLO 205 colon 52.4% | DU-145 prostate 31% | K-562 leukemia 10.9% | MALME-3M melanoma 35.5% | MDA-MB-231 breast 37.3% | RXF 393 renal 52.5% | SF-268 CNS 18.3% | SF-295 CNS 67.8% | SF-539 CNS 10.1% | UACC-257 melanoma 74.4% | M14 melanoma 25.9%

O=C(/C=C/c1cccs1)Nc1ncc(Cc2ccc(Cl)c(Cl)c2)s1
inactive: NCI-H23 lung 91.4% | NCI-H226 lung 86% | NCI-H322M lung 76.5% | HOP-62 NSCLC 61.5% | NCI-H460 lung 48% | HOP-92 NSCLC 78.1% | NCI-H522 lung 38.9% | A549/ATCC NSCLC 59.4% | 786-0 renal 75.2% | COLO 205 colon 51.4% | DU-145 prostate 59.5% | K-562 leukemia 35.2% | MALME-3M melanoma 53.1% | MDA-MB-231 breast 82.9% | RXF 393 renal 72.8% | SF-268 CNS 67.9% | SF-295 CNS 30.2% | SF-539 CNS 65.1% | UACC-257 melanoma 90.8% | M14 melanoma 29%

CCOc1ccc(C(=O)Cc2ccccc2)cc1
inactive: NCI-H23 lung 115% and 105% | NCI-H226 lung 99.1% | NCI-H322M lung 114% | HOP-62 NSCLC 97.3% and 121% | NCI-H460 lung 110% and 112% | HOP-92 NSCLC 108% and 102% | NCI-H522 lung 93.8% and 102% | A549/ATCC NSCLC 98.9% and 99.4% | 786-0 renal 93.2% and 103% | COLO 205 colon 120% and 125% | DU-145 prostate 105% and 112% | K-562 leukemia 108% and 103% | MALME-3M melanoma 101% | MDA-MB-231 breast 113% and 102% | RXF 393 renal 117% and 96.4% | SF-268 CNS 110% and 117% | SF-295 CNS 121% and 89.3% | SF-539 CNS 101% and 116% | UACC-257 melanoma 110% and 99.2% | M14 melanoma 114% and 106%

C=C(CNCCc1ccc(O)cc1)[C@@H]1CC[C@]2(CO)CC[C@]3(C)[C@H](CC[C@@H]4[C@@]5(C)CCC(NCCc6ccc(O)cc6)C(C)(C)[C@@H]5CC[C@]43C)[C@@H]12 (stereo not given in full)
active: NCI-H23 lung -78.2% | NCI-H226 lung -61% | NCI-H322M lung -90.6% | HOP-62 NSCLC -90.7% | NCI-H460 lung -79.4% | HOP-92 NSCLC -88.4% | NCI-H522 lung -73.1% | A549/ATCC NSCLC -82.4% | 786-0 renal -89.9% | COLO 205 colon -91.1% | DU-145 prostate -98.6% | K-562 leukemia -72.9% | MALME-3M melanoma -88.2% | MDA-MB-231 breast -87.1% | RXF 393 renal -91.2% | SF-268 CNS -81.5% | SF-295 CNS -92.9% | SF-539 CNS -88.2% | UACC-257 melanoma -80.5% | M14 melanoma -85.4%

Cc1ccc(C(=O)c2ccc(CC(=O)N=Nc3c(O)[nH]c4ccc(OC(F)(F)F)cc34)n2C)cc1
inactive: NCI-H23 lung 90% | NCI-H226 lung 91% | NCI-H322M lung 96.7% | HOP-62 NSCLC 93.3% | NCI-H460 lung 103% | HOP-92 NSCLC 116% | NCI-H522 lung 85.6% | A549/ATCC NSCLC 86% | 786-0 renal 101% | COLO 205 colon 110% | DU-145 prostate 102% | K-562 leukemia 92.5% | MALME-3M melanoma 126% | MDA-MB-231 breast 92.4% | RXF 393 renal 104% | SF-268 CNS 93.2% | SF-295 CNS 101% | SF-539 CNS 102% | UACC-257 melanoma 102% | M14 melanoma 97.6%

Clc1nccc2c(-c3csc(-c4c[nH]c5ccc(Br)cc45)n3)c[nH]c12
inactive: NCI-H23 lung 31.9% | NCI-H226 lung 33.6% | NCI-H322M lung 70.4% | A549/ATCC NSCLC 15.1% | DU-145 prostate 29% | MDA-MB-231 breast 14.4% | SF-268 CNS 55.6% | SF-539 CNS 15.3%
active: HOP-62 NSCLC 7.78% | NCI-H460 lung -5.23% | HOP-92 NSCLC 6.84% | NCI-H522 lung 1.55% | 786-0 renal -68.2% | COLO 205 colon 7.99% | K-562 leukemia 3.99% | MALME-3M melanoma 8.43% | RXF 393 renal -14.8% | SF-295 CNS -10.3% | UACC-257 melanoma -48.9% | M14 melanoma -34.3%

Nc1nc2c(s1)CCc1cn(S(=O)(=O)c3ccccc3)cc1-2
inactive: NCI-H23 lung 94.5% and 104% | NCI-H226 lung 82.9% | NCI-H322M lung 93.7% and 114% | HOP-62 NSCLC 91.5% and 112% | NCI-H460 lung 95.1% and 101% | HOP-92 NSCLC 63.3% | NCI-H522 lung 82.4% and 92.9% | A549/ATCC NSCLC 78.5% and 101% | 786-0 renal 92.7% and 104% | COLO 205 colon 106% and 108% | DU-145 prostate 100% and 114% | K-562 leukemia 88.6% and 88.2% | MALME-3M melanoma 107% and 98% | MDA-MB-231 breast 80.5% and 112% | RXF 393 renal 100% and 110% | SF-268 CNS 80.6% and 97.7% | SF-295 CNS 94.6% and 106% | SF-539 CNS 90.9% and 97.8% | UACC-257 melanoma 86.6% and 112% | M14 melanoma 90.4% and 101%

N#CC(Cc1cccc2ccccc12)c1cc2ccccc2[nH]1 (stereo not given)
inactive: NCI-H23 lung 85% | NCI-H226 lung 83.1% | NCI-H322M lung 84.8% | HOP-62 NSCLC 78.4% | NCI-H460 lung 99.8% | HOP-92 NSCLC 55.6% | NCI-H522 lung 75.5% | A549/ATCC NSCLC 89.5% | 786-0 renal 95.3% | COLO 205 colon 105% | DU-145 prostate 103% | K-562 leukemia 86.6% | MALME-3M melanoma 81.9% | MDA-MB-231 breast 81.4% | RXF 393 renal 87.8% | SF-268 CNS 89.3% | SF-295 CNS 95.9% | SF-539 CNS 102% | UACC-257 melanoma 93.9% | M14 melanoma 82.6%

CCOC(=O)C(=Cc1ccc(C#N)cc1)C(=O)OCC
inactive: NCI-H23 lung 55.5% | NCI-H322M lung 73.2% | HOP-62 NSCLC 104% | NCI-H460 lung 81.6% | HOP-92 NSCLC 58.3% | A549/ATCC NSCLC 53.2% | DU-145 prostate 43.8% | MDA-MB-231 breast 16.3% | SF-268 CNS 28.1% | SF-295 CNS 95.3% | UACC-257 melanoma 14.6% | M14 melanoma 27%
active: NCI-H226 lung -36.3% | NCI-H522 lung -24.6% | 786-0 renal 0.647% | COLO 205 colon 4.69% | K-562 leukemia 3.59% | MALME-3M melanoma -10.9% | RXF 393 renal -62.5% | SF-539 CNS -49.9%

Cc1ccc(S(=O)(=O)Nc2cc(Sc3ccccc3)c(O)c3ccccc23)cc1
inactive: NCI-H23 lung 58% | NCI-H226 lung 96% | NCI-H322M lung 102% | HOP-62 NSCLC 112% | NCI-H460 lung 105% | HOP-92 NSCLC 18.2% | NCI-H522 lung 81% | A549/ATCC NSCLC 90.3% | 786-0 renal 104% | COLO 205 colon 108% | DU-145 prostate 84.3% | K-562 leukemia 41.1% | MALME-3M melanoma 77.7% | RXF 393 renal 105% | SF-268 CNS 65.8% | SF-295 CNS 96.8% | SF-539 CNS 92.9% | UACC-257 melanoma 62.8% | M14 melanoma 107%
active: MDA-MB-231 breast -1.57%

CCOC(=O)C1=C(C)N=C2SC=C(c3ccc(F)cc3)N2[C@H]1c1cn(-c2ccccc2)nc1-c1ccc(Cl)cc1
inactive: NCI-H23 lung 102% | NCI-H226 lung 96.4% | NCI-H322M lung 88.6% | HOP-62 NSCLC 86.8% | NCI-H460 lung 102% | HOP-92 NSCLC 61.6% | NCI-H522 lung 83.4% | A549/ATCC NSCLC 77.8% | 786-0 renal 87.6% | COLO 205 colon 107% | DU-145 prostate 104% | K-562 leukemia 102% | MALME-3M melanoma 100% | MDA-MB-231 breast 88.5% | RXF 393 renal 97.1% | SF-268 CNS 92.4% | SF-295 CNS 99% | SF-539 CNS 101% | UACC-257 melanoma 81.5% | M14 melanoma 98.6%
